The supplement of paper PMC11732987, “Enantioselective OTUD7B fragment discovery through chemoproteomics screening and high-throughput optimisation” (Communications Chemistry, 2025)

Key:
Assay in all cases: log2 ratio of Biotin-Ahx-Ub-VS probe labelling (fragment/DMSO); higher = less target engagement (more negative = stronger competition), active = hit call of the paper (q ≤ 0.05, log2 ratio ≤ -1)
Conditions in all cases: compound concentration: 200 uM; treatment time: 3 h
OTUD6B = biological target: T1, OTUD6B (UniProt Q8N6M0)
T1 sequence (whole entry): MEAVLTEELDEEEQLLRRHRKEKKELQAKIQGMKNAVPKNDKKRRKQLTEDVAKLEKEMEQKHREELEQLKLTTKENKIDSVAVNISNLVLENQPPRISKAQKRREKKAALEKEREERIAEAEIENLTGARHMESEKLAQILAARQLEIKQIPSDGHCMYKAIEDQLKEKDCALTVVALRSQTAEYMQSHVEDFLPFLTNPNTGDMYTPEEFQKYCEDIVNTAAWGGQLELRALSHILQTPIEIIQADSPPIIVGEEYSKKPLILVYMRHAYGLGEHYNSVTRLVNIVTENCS
Method in brief: (§1)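 In triplicate, 495 µg of HEK293T lysate per sample was incubated with fragment at 200 µM or vehicle for 3 h. Biotin-Ahx-Ub-VS was then added to 0.5 µM final for 1 h, and labelled DUBs were captured with NeutrAvidin, digested with LysC and trypsin, and measured by diaPASEF LC-MS/MS. Data are average log2 fragment/vehicle ratios by unpaired t-test from global-median-normalised Spectronaut label-free quantities, restricted to proteins with ≥2 unique peptides.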

OTUD7B = biological target: T2, OTUD7B (UniProt Q6GQQ9)
T2 sequence (whole entry): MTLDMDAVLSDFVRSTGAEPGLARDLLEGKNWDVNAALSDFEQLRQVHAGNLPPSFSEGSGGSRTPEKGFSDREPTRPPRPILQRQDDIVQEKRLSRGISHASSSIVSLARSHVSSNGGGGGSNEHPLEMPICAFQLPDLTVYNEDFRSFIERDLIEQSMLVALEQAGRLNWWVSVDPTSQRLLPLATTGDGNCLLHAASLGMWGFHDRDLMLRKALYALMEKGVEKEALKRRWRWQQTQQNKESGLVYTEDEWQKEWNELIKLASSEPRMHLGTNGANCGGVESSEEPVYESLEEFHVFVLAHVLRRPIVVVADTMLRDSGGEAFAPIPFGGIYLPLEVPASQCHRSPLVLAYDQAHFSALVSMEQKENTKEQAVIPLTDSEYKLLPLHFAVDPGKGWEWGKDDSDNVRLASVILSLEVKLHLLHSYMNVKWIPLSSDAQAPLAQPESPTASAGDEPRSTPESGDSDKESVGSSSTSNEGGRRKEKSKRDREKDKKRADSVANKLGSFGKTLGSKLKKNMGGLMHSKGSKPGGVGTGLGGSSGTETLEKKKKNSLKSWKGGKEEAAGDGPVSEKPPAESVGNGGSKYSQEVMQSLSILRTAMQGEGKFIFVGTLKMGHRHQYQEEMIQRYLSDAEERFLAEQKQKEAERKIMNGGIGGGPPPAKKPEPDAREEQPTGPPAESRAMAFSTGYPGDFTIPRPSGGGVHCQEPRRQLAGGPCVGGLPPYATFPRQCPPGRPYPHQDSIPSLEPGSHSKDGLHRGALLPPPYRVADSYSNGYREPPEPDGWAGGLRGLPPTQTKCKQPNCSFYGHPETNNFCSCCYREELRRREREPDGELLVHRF
Method in brief: as §1

PRPF8 = PRPF8 (UniProt Q6P2Q9)
Method in brief: as §1

PSMD7 = biological target: T3, PSMD7 (UniProt P51665)
T3 sequence (whole entry): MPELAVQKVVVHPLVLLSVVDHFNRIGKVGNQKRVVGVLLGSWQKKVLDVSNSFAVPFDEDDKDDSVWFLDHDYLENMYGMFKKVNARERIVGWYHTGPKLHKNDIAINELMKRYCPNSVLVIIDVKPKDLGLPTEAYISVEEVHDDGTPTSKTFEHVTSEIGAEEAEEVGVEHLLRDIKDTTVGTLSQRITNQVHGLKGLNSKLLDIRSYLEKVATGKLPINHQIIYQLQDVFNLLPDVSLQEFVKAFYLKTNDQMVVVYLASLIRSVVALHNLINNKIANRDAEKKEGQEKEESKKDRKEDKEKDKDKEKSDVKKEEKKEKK
Method in brief: as §1

UCHL1 = UCHL1 (UniProt P09936)
UCHL1, sequence (P09936 whole entry, looked up): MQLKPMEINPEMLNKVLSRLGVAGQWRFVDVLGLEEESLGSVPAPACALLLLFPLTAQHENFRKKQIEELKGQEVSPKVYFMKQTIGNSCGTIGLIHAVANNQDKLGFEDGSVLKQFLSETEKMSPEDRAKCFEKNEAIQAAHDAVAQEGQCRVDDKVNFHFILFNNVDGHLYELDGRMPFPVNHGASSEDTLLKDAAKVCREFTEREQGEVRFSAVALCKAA
Method in brief: as §1

UCHL3 = biological target: T4, UCHL3 (UniProt P15374)
T4 sequence (whole entry): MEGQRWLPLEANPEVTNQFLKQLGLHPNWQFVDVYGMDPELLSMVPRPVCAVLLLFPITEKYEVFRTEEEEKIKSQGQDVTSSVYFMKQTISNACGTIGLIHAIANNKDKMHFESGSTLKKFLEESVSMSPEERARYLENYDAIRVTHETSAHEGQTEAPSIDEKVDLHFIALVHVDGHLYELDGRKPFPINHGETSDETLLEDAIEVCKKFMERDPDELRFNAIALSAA
Method in brief: as §1

UCHL5 = biological target: T5, UCHL5 (UniProt Q9Y5K5)
T5 sequence (whole entry): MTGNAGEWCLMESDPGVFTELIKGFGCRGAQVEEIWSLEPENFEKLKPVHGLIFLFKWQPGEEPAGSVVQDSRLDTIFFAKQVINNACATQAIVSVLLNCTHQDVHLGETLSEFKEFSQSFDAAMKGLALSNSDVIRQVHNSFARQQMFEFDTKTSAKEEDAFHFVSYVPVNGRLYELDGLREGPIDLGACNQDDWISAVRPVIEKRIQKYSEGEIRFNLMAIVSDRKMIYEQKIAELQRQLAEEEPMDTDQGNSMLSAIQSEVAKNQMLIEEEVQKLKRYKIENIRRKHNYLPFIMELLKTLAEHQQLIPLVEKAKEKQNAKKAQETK
Method in brief: as §1

USP10 = USP10 (UniProt Q14694)
USP10, sequence (Q14694 whole entry): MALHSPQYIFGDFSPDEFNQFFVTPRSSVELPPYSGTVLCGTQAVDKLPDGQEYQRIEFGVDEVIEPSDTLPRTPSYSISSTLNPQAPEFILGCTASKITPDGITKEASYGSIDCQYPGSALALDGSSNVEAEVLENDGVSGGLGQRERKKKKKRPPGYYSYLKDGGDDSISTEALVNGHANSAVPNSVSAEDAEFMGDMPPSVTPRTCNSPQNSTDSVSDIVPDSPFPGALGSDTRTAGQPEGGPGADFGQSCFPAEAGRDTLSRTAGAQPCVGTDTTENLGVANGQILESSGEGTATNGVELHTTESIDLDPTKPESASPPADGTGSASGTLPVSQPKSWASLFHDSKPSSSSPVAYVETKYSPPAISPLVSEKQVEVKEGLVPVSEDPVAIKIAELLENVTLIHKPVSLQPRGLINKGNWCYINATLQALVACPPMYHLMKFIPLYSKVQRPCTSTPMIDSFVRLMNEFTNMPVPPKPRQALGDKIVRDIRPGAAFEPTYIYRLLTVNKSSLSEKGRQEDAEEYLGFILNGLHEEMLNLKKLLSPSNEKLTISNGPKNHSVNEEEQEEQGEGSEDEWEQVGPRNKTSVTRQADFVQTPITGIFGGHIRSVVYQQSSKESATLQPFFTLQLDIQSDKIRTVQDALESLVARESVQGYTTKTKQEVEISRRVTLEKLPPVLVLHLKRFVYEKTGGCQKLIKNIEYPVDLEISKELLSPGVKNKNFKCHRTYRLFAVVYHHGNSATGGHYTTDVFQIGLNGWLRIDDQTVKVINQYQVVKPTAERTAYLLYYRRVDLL
Method in brief: as §1

USP15 = biological target: T6, USP15 (UniProt Q9Y4E8)
T6 sequence (whole entry): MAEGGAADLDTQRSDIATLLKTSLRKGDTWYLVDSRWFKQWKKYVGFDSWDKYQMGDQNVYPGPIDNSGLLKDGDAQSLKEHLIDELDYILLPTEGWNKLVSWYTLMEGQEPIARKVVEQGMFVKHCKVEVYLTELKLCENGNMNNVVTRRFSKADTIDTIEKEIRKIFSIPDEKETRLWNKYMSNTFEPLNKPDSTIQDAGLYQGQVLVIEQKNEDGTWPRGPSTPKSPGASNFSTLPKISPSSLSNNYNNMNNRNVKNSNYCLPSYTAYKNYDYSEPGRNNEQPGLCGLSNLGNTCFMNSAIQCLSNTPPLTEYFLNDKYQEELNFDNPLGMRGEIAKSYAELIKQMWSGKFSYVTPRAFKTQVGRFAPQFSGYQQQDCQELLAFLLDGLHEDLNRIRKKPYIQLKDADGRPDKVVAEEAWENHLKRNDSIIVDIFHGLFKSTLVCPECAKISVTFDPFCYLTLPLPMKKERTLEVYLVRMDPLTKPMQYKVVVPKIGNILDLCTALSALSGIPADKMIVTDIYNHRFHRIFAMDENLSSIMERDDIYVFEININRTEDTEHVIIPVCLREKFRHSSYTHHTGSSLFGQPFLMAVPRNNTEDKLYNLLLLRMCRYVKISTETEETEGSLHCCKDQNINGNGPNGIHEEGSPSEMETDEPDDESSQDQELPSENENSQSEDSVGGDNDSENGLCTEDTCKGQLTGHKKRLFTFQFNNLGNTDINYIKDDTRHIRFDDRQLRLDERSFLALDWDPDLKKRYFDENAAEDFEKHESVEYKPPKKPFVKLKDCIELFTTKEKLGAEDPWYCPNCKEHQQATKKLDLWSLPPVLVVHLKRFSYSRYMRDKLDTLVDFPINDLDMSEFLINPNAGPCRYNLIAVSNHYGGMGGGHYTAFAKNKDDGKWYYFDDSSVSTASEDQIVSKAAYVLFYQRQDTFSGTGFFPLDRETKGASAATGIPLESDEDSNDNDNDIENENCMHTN
Method in brief: as §1

USP16 = USP16 (UniProt Q9Y5T5)
USP16, sequence (Q9Y5T5 whole entry, looked up): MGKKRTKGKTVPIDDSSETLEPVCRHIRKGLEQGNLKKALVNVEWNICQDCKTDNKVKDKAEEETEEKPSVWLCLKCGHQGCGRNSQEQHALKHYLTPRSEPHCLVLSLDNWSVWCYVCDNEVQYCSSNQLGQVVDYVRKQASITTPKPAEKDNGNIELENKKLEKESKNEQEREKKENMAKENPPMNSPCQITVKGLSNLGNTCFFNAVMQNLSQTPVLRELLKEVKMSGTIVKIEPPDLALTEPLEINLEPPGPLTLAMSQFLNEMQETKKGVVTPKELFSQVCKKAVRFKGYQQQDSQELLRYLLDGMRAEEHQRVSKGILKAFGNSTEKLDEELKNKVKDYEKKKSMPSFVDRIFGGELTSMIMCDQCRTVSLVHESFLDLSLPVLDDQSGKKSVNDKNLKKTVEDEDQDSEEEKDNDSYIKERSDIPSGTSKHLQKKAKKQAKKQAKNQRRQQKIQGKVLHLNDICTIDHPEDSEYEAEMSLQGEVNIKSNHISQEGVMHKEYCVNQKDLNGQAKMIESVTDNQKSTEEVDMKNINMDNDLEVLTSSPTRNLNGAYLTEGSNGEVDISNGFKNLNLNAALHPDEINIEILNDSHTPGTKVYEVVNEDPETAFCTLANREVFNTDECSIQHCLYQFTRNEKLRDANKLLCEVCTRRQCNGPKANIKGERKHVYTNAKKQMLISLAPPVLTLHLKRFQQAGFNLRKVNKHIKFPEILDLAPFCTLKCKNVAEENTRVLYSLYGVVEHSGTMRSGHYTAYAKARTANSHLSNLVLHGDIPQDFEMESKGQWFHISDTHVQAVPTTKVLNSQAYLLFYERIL
Method in brief: as §1

Measured: log2 ratio of Biotin-Ahx-Ub-VS probe labelling

Cl.O=C(CCl)NCc1ccnc(Oc2ccccc2F)c1
active: UCHL1 -1.49
inactive: OTUD6B -0.263 | OTUD7B -0.533 | PRPF8 -0.054 | PSMD7 -0.0622 | UCHL3 0.27 | UCHL5 -0.282 | USP10 -0.187 | USP15 -0.115 | USP16 0.275
